Test results from PMC7862700, “An all-to-all approach to the identification of sequence-specific readers for epigenetic DNA modifications on cytosine”.

Key:
Assay in all cases: DAPPL (digital affinity profiling via proximity ligation, sequencing); 10 mM Tris-HCl pH 7.5, 50 mM NaCl, 1 mM DTT, 4% glycerol, room temperature, 30 min; GST-TFs on glutathione beads, 16-mer random dsDNA library, 0.1% formaldehyde crosslink after washing; high values mean tight binding
Conditions in all cases: protein: recombinant; tags: N-terminal GST; dsDNA, one strand shown
[1] = biological target: T1, ERF (Homo sapiens, UniProt P50548 1-548)
T1 sequence: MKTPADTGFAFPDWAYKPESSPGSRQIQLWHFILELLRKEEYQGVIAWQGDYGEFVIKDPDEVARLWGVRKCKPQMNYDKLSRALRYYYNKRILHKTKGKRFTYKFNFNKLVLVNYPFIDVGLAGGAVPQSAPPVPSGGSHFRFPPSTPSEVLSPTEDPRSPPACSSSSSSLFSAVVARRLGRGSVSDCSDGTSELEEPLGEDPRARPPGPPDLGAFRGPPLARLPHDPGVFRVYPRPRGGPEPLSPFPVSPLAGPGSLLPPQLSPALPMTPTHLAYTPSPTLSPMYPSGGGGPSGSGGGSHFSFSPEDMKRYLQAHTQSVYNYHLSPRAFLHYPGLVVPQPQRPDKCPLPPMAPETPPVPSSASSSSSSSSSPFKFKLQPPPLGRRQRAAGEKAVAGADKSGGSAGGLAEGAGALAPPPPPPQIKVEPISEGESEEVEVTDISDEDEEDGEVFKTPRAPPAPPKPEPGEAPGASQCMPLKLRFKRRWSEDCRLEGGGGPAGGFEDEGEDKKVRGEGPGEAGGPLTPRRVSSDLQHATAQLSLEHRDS
In short: (§1)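 Binding signal is defined as a hexamer's read frequency for one factor over its frequency for the tag-only sample. To obtain reads, GST-fused human transcription factors were expressed in yeast, captured on glutathione beads, barcoded with DNA and pooled with that sample. Pools met 200 nmole of a 16-mer random double-stranded DNA library in Tris/NaCl/DTT/glycerol buffer for 30 min at room temperature before washing, 0.1% formaldehyde crosslinking, proximity ligation (BsaI/T4 ligase, 1 h, 37 °C), PCR and Illumina NextSeq500 sequencing.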

[2] = biological target: T2, ETV3L (Homo sapiens, UniProt Q6ZN32 1-361)
T2 sequence: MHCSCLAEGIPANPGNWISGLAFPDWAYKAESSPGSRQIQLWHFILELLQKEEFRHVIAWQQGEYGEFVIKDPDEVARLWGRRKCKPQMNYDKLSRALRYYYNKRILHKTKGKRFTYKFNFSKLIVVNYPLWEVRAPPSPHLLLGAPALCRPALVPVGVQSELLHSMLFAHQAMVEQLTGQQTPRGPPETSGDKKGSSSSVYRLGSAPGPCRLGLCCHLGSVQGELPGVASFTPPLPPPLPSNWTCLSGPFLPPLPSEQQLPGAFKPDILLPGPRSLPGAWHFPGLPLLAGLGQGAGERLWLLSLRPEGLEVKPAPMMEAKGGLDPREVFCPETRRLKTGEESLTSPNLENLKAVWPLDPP
In short: as §1

[3] = biological target: T3, ETS2 (Homo sapiens, UniProt P15036 1-469)
T3 sequence: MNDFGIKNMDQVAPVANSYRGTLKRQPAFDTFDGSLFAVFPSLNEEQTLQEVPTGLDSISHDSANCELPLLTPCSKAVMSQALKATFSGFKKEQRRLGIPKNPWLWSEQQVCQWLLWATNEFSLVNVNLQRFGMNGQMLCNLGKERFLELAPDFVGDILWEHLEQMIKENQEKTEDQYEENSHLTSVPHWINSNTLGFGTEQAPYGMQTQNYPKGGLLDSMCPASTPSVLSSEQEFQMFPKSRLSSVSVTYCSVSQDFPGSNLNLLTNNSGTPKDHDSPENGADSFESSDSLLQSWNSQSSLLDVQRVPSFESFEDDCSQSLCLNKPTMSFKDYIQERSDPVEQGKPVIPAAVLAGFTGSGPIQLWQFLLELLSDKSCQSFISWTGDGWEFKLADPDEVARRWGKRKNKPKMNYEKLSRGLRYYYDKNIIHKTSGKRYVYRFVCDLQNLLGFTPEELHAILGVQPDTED
In short: as §1

[4] = biological target: T4, SPDEF (Homo sapiens, UniProt O95238 1-335)
T4 sequence: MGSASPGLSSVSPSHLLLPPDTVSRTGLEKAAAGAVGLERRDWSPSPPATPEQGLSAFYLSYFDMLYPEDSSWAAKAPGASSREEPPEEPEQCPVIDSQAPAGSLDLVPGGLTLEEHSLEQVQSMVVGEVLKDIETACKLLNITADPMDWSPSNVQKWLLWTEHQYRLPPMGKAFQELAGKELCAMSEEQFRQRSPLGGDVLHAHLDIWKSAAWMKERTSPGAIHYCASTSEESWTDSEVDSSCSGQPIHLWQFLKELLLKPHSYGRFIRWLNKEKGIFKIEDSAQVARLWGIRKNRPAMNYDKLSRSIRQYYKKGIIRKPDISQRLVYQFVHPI
In short: as §1

[5] = biological target: T5, ETV7 (Homo sapiens, UniProt Q9Y603 1-341)
T5 sequence: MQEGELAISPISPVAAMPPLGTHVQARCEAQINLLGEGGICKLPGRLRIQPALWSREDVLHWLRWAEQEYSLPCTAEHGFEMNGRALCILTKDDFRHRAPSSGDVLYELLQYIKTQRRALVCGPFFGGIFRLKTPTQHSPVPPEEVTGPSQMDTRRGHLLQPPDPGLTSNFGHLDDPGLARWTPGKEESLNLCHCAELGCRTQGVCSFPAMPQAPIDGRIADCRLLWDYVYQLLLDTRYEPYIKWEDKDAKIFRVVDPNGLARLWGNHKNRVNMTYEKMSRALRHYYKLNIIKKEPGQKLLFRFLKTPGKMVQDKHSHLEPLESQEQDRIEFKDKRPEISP
In short: as §1

[6] = biological target: T6, ELF5 (Homo sapiens, UniProt Q9UKW6-2 1-255)
T6 sequence: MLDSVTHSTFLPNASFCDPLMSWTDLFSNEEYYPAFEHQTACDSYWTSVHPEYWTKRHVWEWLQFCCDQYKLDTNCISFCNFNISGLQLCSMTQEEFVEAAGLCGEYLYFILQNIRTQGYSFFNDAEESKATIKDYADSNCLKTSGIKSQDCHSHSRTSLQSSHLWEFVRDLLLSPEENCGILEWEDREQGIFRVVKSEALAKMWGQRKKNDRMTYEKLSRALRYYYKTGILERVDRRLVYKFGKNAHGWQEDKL
In short: as §1

[7] = biological target: T7, ETV3 (Homo sapiens, UniProt P41162-2 1-143)
T7 sequence: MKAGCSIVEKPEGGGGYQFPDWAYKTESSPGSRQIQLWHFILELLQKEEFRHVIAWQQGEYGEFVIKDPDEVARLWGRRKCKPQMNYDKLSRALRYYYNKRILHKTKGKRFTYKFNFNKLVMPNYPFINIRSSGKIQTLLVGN
In short: as §1

[8] = biological target: ETV6 (Homo sapiens, UniProt P41212 1-452)
In short: as §1

Sequence of ETV6 (P41212 whole entry): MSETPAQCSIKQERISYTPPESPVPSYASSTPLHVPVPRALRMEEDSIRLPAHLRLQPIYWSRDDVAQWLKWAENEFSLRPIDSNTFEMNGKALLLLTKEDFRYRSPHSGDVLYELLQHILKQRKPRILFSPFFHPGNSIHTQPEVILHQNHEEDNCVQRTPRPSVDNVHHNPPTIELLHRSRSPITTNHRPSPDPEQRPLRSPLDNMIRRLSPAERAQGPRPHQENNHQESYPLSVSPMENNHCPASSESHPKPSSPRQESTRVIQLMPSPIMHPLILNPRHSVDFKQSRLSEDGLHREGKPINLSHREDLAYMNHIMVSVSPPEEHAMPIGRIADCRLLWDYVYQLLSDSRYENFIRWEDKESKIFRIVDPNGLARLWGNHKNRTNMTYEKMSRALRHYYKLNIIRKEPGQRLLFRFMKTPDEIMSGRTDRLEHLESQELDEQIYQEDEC

| Sequence | binding signal [1] | binding signal [2] | binding signal [3] | binding signal [4] | binding signal [5] | binding signal [6] | binding signal [7] | binding signal [8] |
| --- | --- | --- | --- | --- | --- | --- | --- | --- |
| CTACTA | 1.35 fold enrichment (6-mer frequency, TF over GST control) | 1.29 fold enrichment (6-mer frequency, TF over GST control) | 1.26 fold enrichment (6-mer frequency, TF over GST control) | 1.28 fold enrichment (6-mer frequency, TF over GST control) | 1.44 fold enrichment (6-mer frequency, TF over GST control) | 1.24 fold enrichment (6-mer frequency, TF over GST control) | 1.23 fold enrichment (6-mer frequency, TF over GST control) | 1.46 fold enrichment (6-mer frequency, TF over GST control) |
| ATGAAA | 1.21 fold enrichment (6-mer frequency, TF over GST control) | 1.16 fold enrichment (6-mer frequency, TF over GST control) | 1.15 fold enrichment (6-mer frequency, TF over GST control) | 1.06 fold enrichment (6-mer frequency, TF over GST control) | 1.07 fold enrichment (6-mer frequency, TF over GST control) | 1.13 fold enrichment (6-mer frequency, TF over GST control) | 1.1 fold enrichment (6-mer frequency, TF over GST control) | 1.1 fold enrichment (6-mer frequency, TF over GST control) |
| AATCAA | 1.17 fold enrichment (6-mer frequency, TF over GST control) | 1.24 fold enrichment (6-mer frequency, TF over GST control) | 1.18 fold enrichment (6-mer frequency, TF over GST control) | 1.11 fold enrichment (6-mer frequency, TF over GST control) | 1.16 fold enrichment (6-mer frequency, TF over GST control) | 1.16 fold enrichment (6-mer frequency, TF over GST control) | 1.2 fold enrichment (6-mer frequency, TF over GST control) | 1.2 fold enrichment (6-mer frequency, TF over GST control) |
| AATGAG | 1.2 fold enrichment (6-mer frequency, TF over GST control) | 1.1 fold enrichment (6-mer frequency, TF over GST control) | 1.2 fold enrichment (6-mer frequency, TF over GST control) | 1.01 fold enrichment (6-mer frequency, TF over GST control) | 1.15 fold enrichment (6-mer frequency, TF over GST control) | 1.17 fold enrichment (6-mer frequency, TF over GST control) | 1.13 fold enrichment (6-mer frequency, TF over GST control) | 1.32 fold enrichment (6-mer frequency, TF over GST control) |
| TCTCAC | 1.44 fold enrichment (6-mer frequency, TF over GST control) | 1.33 fold enrichment (6-mer frequency, TF over GST control) | 1.35 fold enrichment (6-mer frequency, TF over GST control) | 1.23 fold enrichment (6-mer frequency, TF over GST control) | 1.24 fold enrichment (6-mer frequency, TF over GST control) | 1.37 fold enrichment (6-mer frequency, TF over GST control) | 1.34 fold enrichment (6-mer frequency, TF over GST control) | 1.32 fold enrichment (6-mer frequency, TF over GST control) |
| TACTCA | 1.14 fold enrichment (6-mer frequency, TF over GST control) | 1.23 fold enrichment (6-mer frequency, TF over GST control) | 1.19 fold enrichment (6-mer frequency, TF over GST control) | 1.18 fold enrichment (6-mer frequency, TF over GST control) | 1.06 fold enrichment (6-mer frequency, TF over GST control) | 1.18 fold enrichment (6-mer frequency, TF over GST control) | 1.14 fold enrichment (6-mer frequency, TF over GST control) | 1.22 fold enrichment (6-mer frequency, TF over GST control) |
| AGAATT | 1.17 fold enrichment (6-mer frequency, TF over GST control) | 1.17 fold enrichment (6-mer frequency, TF over GST control) | 1.14 fold enrichment (6-mer frequency, TF over GST control) | 1.05 fold enrichment (6-mer frequency, TF over GST control) | 1.13 fold enrichment (6-mer frequency, TF over GST control) | 1.1 fold enrichment (6-mer frequency, TF over GST control) | 1.09 fold enrichment (6-mer frequency, TF over GST control) | 1.2 fold enrichment (6-mer frequency, TF over GST control) |
| CTTGGG | 1.47 fold enrichment (6-mer frequency, TF over GST control) | 1.26 fold enrichment (6-mer frequency, TF over GST control) | 1.28 fold enrichment (6-mer frequency, TF over GST control) | 1.21 fold enrichment (6-mer frequency, TF over GST control) | 1.3 fold enrichment (6-mer frequency, TF over GST control) | 1.19 fold enrichment (6-mer frequency, TF over GST control) | 1.26 fold enrichment (6-mer frequency, TF over GST control) | 1.23 fold enrichment (6-mer frequency, TF over GST control) |
| TACTCC | 1.34 fold enrichment (6-mer frequency, TF over GST control) | 1.26 fold enrichment (6-mer frequency, TF over GST control) | 1.37 fold enrichment (6-mer frequency, TF over GST control) | 1.29 fold enrichment (6-mer frequency, TF over GST control) | 1.21 fold enrichment (6-mer frequency, TF over GST control) | 1.15 fold enrichment (6-mer frequency, TF over GST control) | 1.33 fold enrichment (6-mer frequency, TF over GST control) | 1.23 fold enrichment (6-mer frequency, TF over GST control) |
| ACTTTA | 1.12 fold enrichment (6-mer frequency, TF over GST control) | 1.26 fold enrichment (6-mer frequency, TF over GST control) | 1.25 fold enrichment (6-mer frequency, TF over GST control) | 1.08 fold enrichment (6-mer frequency, TF over GST control) | 1.29 fold enrichment (6-mer frequency, TF over GST control) | 1.15 fold enrichment (6-mer frequency, TF over GST control) | 1.19 fold enrichment (6-mer frequency, TF over GST control) | 1.18 fold enrichment (6-mer frequency, TF over GST control) |
| TTTAGC | 1.19 fold enrichment (6-mer frequency, TF over GST control) | 1.21 fold enrichment (6-mer frequency, TF over GST control) | 1.01 fold enrichment (6-mer frequency, TF over GST control) | 1.08 fold enrichment (6-mer frequency, TF over GST control) | 1.03 fold enrichment (6-mer frequency, TF over GST control) | 1 fold enrichment (6-mer frequency, TF over GST control) | 1.13 fold enrichment (6-mer frequency, TF over GST control) | 1.12 fold enrichment (6-mer frequency, TF over GST control) |
| CTGTCT | 1.37 fold enrichment (6-mer frequency, TF over GST control) | 1.37 fold enrichment (6-mer frequency, TF over GST control) | 1.4 fold enrichment (6-mer frequency, TF over GST control) | 1.44 fold enrichment (6-mer frequency, TF over GST control) | 1.53 fold enrichment (6-mer frequency, TF over GST control) | 1.28 fold enrichment (6-mer frequency, TF over GST control) | 1.45 fold enrichment (6-mer frequency, TF over GST control) | 1.32 fold enrichment (6-mer frequency, TF over GST control) |
